In all, about 420,000 compounds went through this assay and about 50,000 (12%) were called active. A call without a number means that no potency is given here. Not shown: some 26% with an inconclusive outcome. Calls follow the shape of the dose curve; as a rule, active = well fitted inhibition curve with a large enough effect; inconclusive = small, poorly fitted or top-dose-only effect; inactive = flat fitted curve, though single readings scatter. The sample as a whole holds a higher share of actives than the screen did.
Potency is read from the fitted curve at half-maximal effect.

The nature of this assay: qHTS for Inhibitors of human tyrosyl-DNA phosphodiesterase 1 (TDP1): qHTS in cells in presence of CPT. Also: nearly all actives have a fitted effect of over 55% in size. Conditions: chicken DT40 Tdp1-/-;hTDP1 cells + 20 nM CPT, ATP luminescence, 48 h; series mostly up to 46.2 µM. An outline of the steps:
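Cell growth measured by CellTiter-Glo luminescence after a minimum 48 h, 37 C compound exposure with 20 nM CPT in Tdp1-knockout DT40 cells stably expressing hTDP1, seeded 400/well; qHTS titration format.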
A general note: In qHTS, concentration-response curves come from the screen itself.
As for `Cc1nc(C)c(-c2nnc(-c3cccc(S(=O)(=O)N(C)C)c3)o2)cc1C(=O)NN`, the Potency result is “inactive”.
Turning to `CCN(Cc1ccccc1)Cc1c(O)ccc2c(=O)c(-c3ccc(Cl)cc3Cl)coc12`, the Potency result is “inactive”.
As to `COc1ccc(C(=O)NCC2CCCO2)cc1S(=O)(=O)NCc1ccc(Cl)cc1` (configuration not stated), the Potency entry is “inactive”.
With `CC(CN1CCC(n2nccc2NC(=O)C2CCCC2)CC1)c1ccccc1` (configuration not stated), the Potency entry is “inactive”.
Take `COc1ccc(NC(=O)N2CCCC(C(=O)Nc3ccccc3OC)C2)cc1` (configuration not stated): the Potency entry is “inactive”.
Regarding `COc1ccc(NC(=O)c2ccc(C#CC(C)(C)O)cc2)cc1`, the Potency entry is “inactive”.
`Cc1ccc(NC(=O)c2ccc(Cl)nc2)cc1S(=O)(=O)N1CCOCC1`: the Potency was 10.3 µM (active).
In the case of `Cc1[nH]c2ccccc2c1C(=O)C(=O)N(C)c1ccccc1`, the Potency result was “inactive”.
Regarding `CC(Nc1nc(C(F)(F)F)nc2ccccc12)c1cccs1` (configuration not stated), the Potency is 16.4 µM (active).
In the case of `CC(C)CN1CC(C)C(=O)N(c2ccccc2)C1=S` (configuration not stated), the Potency entry is “inactive”.
Regarding `O=C(NC1CC(=O)N(c2ccc(Cl)cc2)C1)C1CCCC1` (configuration not stated), the Potency entry is “inactive”.
For the molecule `CCOC(=O)c1c(NC(=O)/C=C/c2ccco2)sc(C)c1C`, the Potency entry is “inactive”.
With `Cc1ccc(Nc2c(-c3ccc(Cl)cc3)nc3sccn23)c(C)c1` the entry was “inactive”; with `NNC(=O)c1nnn(-c2nonc2N)c1CN1CCCC1`, “inactive”.
For the molecule `COc1ccc(-c2cc(-c3nc(-c4cc(OC)c(OC)c(OC)c4)no3)[nH]n2)c(OC)c1`, the Potency is 20.6 µM (active).
Consider `COc1cccc(-n2cc(C(=O)O)c3ccccc3c2=O)c1`, for which the Potency result is “inactive”.
For the molecule `CCOCCCNC(=S)Nc1ccc2nc(N3CCN(CC)CC3)cc(C)c2c1`, the Potency result was “inactive”.
The same measure for `CN(C)c1ccc(CNC23CN4CN(CN(C4)C2)C3)cc1`: 8.2 µM (active).
Take `CCC(CO)Oc1cc(NC(=O)c2cccc(F)c2)c2ncn(C(C)C)c2c1` (configuration not stated): the Potency result is “inactive”.
As for `O=S(=O)(c1ccc(F)cc1)N1CCN=C1SCc1cccc(F)c1`, the Potency entry is “inactive”.
`COc1cc(CNC(=O)c2cc3n(n2)CCCN(Cc2cccc(F)c2)C3=O)cc(OC)c1OC`: the Potency was 16.4 µM (active).
For the molecule `CCc1cccc(C)c1NS(=O)(=O)c1c(C)nc2sccn2c1=O`, the Potency entry is “inactive”.
For the molecule `COc1ccc(-c2nc(CS(=O)CC(=O)NCc3ccccc3)c(C)o2)cc1OC` (configuration not stated), the Potency entry is “inactive”.
Turning to `O=C(OCCN1C(=O)c2ccccc2C1=O)[C@@H]1CC(O)CN1S(=O)(=O)c1ccccc1[N+](=O)[O-]` (some centres not stated), the Potency entry is “inactive”.
With `CCOc1ccc(C(=O)NCC(=O)N2CCCCCCC2)cc1OCC` the entry was “inactive”; with `Cc1ccc(/C=C(\C#N)C(=O)Nc2cccc3ncccc23)o1`, 16.4 µM (active); with `COc1ccc([C@H]2CC(=O)C=C(c3ccc(C)cc3)C2)cc1`, “inactive”.
`CCN(Cc1ccccc1)S(=O)(=O)c1cc2c3c(c1)CCN3C(=O)CC2`: the Potency entry is “inactive”.
As to `CCc1ccc(C(=O)NN=C2CCCCCC2)s1`, the Potency entry is “inactive”.
As to `CC(C)CNc1ncnc2c1nnn2C`, the Potency entry was “inactive”.
Take `COc1ccc(NC(=O)CS(=O)(=O)c2ccccc2)cc1`: the Potency entry is “inactive”.
`C=CCn1c(SCC(=O)NC)nnc1C12CC3CC(CC(C3)C1)C2`: the Potency result is “inactive”.
Turning to `C/C(=N\NC(=O)CSc1nc2ccccc2c(=O)n1-c1ccccc1C)c1cccs1`, the Potency is 23.1 µM (active).
For `CCN(c1ccccc1)S(=O)(=O)c1ccc(OCC(=O)N2CCCC2)cc1`, the Potency entry is “inactive”.
With `CCCOC(=O)c1[nH]c2c(c1C)C(=O)CC(c1cccs1)C2` (configuration not stated) the figure was 0.58 µM (active); with `CCCN(CCC)CCCNC(=O)CNC(=O)c1nn(-c2ccc(OC)cc2)c(=O)c2ccccc12`, “inactive”.
With `COC(=O)c1cc(C(=O)N(Cc2ccccc2)c2ccccn2)cc([N+](=O)[O-])c1`, the Potency entry was “inactive”.
With `O=C(C(=O)N1CCN(c2ccccc2)CC1)c1ccc2c(c1)OCO2`, the Potency entry was “inactive”.
`O=C(COC(=O)c1cc2c(s1)CCCC2)NCc1ccccc1Cl`: the Potency result is “inactive”.
Take `COc1ccc(C(=O)C2CCCN(C(=O)c3ccc(OC)o3)C2)c(C)c1` (configuration not stated): the Potency was 20.6 µM (active).
For the molecule `O=C(CSc1nccn1-c1cccc(F)c1)NC1CCCC1`, the Potency result was “inactive”.
The same measure for `C=C(C)CNC(=S)/N=c1\scc(C)n1CC`: 18.4 µM (active); for `Cc1ccc(S(=O)(=O)n2nc(C)c(S(=O)(=O)N3CCCCCC3)c2C)cc1`: “inactive”; for `COC(=O)N(NC(=O)C(O)(C(C)C)C(C)C)c1ccccc1`: “inactive”.
Turning to `COCCN(C(=O)CCC(=O)Nc1nccs1)C(C(=O)NCCC(C)C)c1ccc(F)cc1` (configuration not stated), the Potency result was “inactive”.
Turning to `N=c1oc2ccccc2cc1C(=O)N/N=C/c1ccccc1`, the Potency entry is “inactive”.
The same measure for `COCC(=O)N1CCc2ccc(NC(=O)c3ccccc3Cl)cc2C1`: “inactive”.
Consider `O=C(Nc1ccc(-c2nc3cc(NC(=O)c4ccccc4Cl)ccc3o2)cc1)c1ccccc1Cl`, for which the Potency is 7.31 µM (active).
The same measure for `CCNC(=S)NNC(=O)C1CCN(Cc2ccccc2)CC1`: “inactive”.
For `CCNc1nc(NCC)nc(N/N=C/c2ccc(O)c(OC)c2)n1`, the Potency entry is “inactive”.
With `Cc1ccc(O/C=C2\OC(=O)c3ccccc32)cc1` the entry was “inactive”; with `C=CCn1c2ccccc2c2nnc(SC(CC)C(=O)Nc3nc(C)c(C(=O)OCC)s3)nc21` (configuration not stated), 11.6 µM (active).
For the molecule `CC(=O)c1cccc(NC(=O)c2nc(-c3ccccc3)n(-c3cccc(C)c3)n2)c1`, the Potency was 16.4 µM (active).
Regarding `O=C(Nc1ccc2nc(SCC(=O)N3CCCc4ccccc43)sc2c1)c1ccc(F)cc1`, the Potency was 5.8 µM (active).
Turning to `COCCNC(=O)C1C(=O)Nc2ccccc2C(=O)N1c1ccc2c(c1)OCCO2` (configuration not stated), the Potency result is “inactive”.
The same measure for `COc1ccc(N2C(=O)c3ccccc3NC2c2ccc(OC)c(CN3CCOCC3)c2)cc1` (configuration not stated): “inactive”.
Regarding `COc1ccc(-c2cc(-c3ccc(F)cc3)nc3c2COc2ccccc2-3)cc1`, the Potency entry was “inactive”.
In the case of `O=C(CSc1cccc[n+]1[O-])c1ccc(-c2ccccc2)cc1`, the Potency is 0.92 µM (active).
With `N#Cc1cc([N+](=O)[O-])ccc1NC(=O)COC(=O)c1cnccn1` the entry was “inactive”; with `COc1ccc(CN(C)CCn2cc(C(=O)N3CCSCC3)nn2)cc1C`, “inactive”; with `CCOc1ccc(NC(=O)c2ccc(NC(=O)C3CCCO3)cc2)cc1` (configuration not stated), “inactive”.
The same measure for `Cc1cccc(Cc2c(C)nc3nc(SCc4ccccc4Cl)nn3c2C)c1`: 23.1 µM (active); for `Cc1nnc(CN(C)Cc2cn[nH]c2-c2ccc(-c3ccccc3)cc2)o1`: “inactive”; for `O=C(c1cccc(Cl)c1)N1CCN(CCc2ccncc2)CC1`: “inactive”.
The same measure for `COc1ccc(N(C(=O)CNC(=O)c2ccco2)C(C(=O)NCC2CCCO2)c2ccccc2)cc1Cl` (configuration not stated): “inactive”.
Consider `CN(C)c1ccc2c(=O)[nH][nH]c(=O)c2c1`, for which the Potency result was “inactive”.
Take `O=C(NCc1cccc(Cl)c1)C1=CC=CN2CCS(=O)(=O)N=C12`: the Potency result was “inactive”.
The same measure for `O=C(CSc1nc2ccccc2[nH]1)Nc1nc(-c2ccccc2)c(-c2ccccc2)o1`: “inactive”; for `COc1ccccc1/C=C/C(=O)OCC(=O)NC1CCCCCC1`: “inactive”; for `O=C(Nc1ccc(Br)c2cccnc12)c1ccc(Cn2cc([N+](=O)[O-])cn2)o1`: 16.4 µM (active).
With `CC(OC(=O)CCc1nc(=O)c2ccccc2n1C)C(=O)NCc1ccc2c(c1)OCO2` (configuration not stated) the entry was “inactive”.
Take `COc1cc(C(=S)NC2CCCCC2)ccc1O`: the Potency entry is “inactive”.
As for `CCOc1ccc(NC(=O)[C@H](C)NC(=O)C2CC(=O)N(c3ccc(OC)cc3)C2)cc1` (some centres not stated), the Potency result was “inactive”.
Regarding `O=C(N/C(=C\c1ccc(O)cc1)C(=O)N1CCCCC1)c1ccccc1`, the Potency entry was “inactive”.
Consider `COc1ccccc1N1CCN(S(=O)(=O)c2ccc3c(c2)NC(=O)CS3)CC1`, for which the Potency entry was “inactive”.
As to `O=C(COC(=O)COc1ccccc1F)Nc1cccc(S(=O)(=O)N2CCCCC2)c1`, the Potency entry is “inactive”.
Take `CCN(CC)S(=O)(=O)c1cccc(-c2n[nH]c(=S)n2/N=C/c2ccc(C(=O)OC)cc2)c1`: the Potency entry is “inactive”.
The same measure for `CCCCN(CC)CCCNC(=O)c1nn(C)c2c1CS(=O)(=O)c1ccccc1-2`: “inactive”.
For `Cc1ccc(NC(=O)c2ccco2)cc1`, the Potency result was “inactive”.
For the molecule `Cc1nc2ccccc2n1CC(=O)N/N=C/c1cccnc1`, the Potency entry is “inactive”.
Turning to `Fc1ccc(/C=N/n2c(COc3ccccc3)n[nH]c2=S)cc1`, the Potency result was “inactive”.
As to `CCc1nnc(NC(=O)c2cc(S(=O)(=O)N3CCN(CC)CC3)ccc2Cl)s1`, the Potency entry was “inactive”.
With `O=C(O)c1ccc(Cn2cnc3c(=S)nc[nH]c32)cc1` the entry was “inactive”; with `CC(C#N)(NC(=O)CN1CCN(S(=O)(=O)c2cc(C(F)(F)F)ccc2Cl)CC1)C1CC1` (configuration not stated), “inactive”.
With `CCOC(=O)CN1C(C(=O)c2ccccc2)=C(OC(=O)C(C)(C)C)c2ccccc2S1(=O)=O` the figure was 20.6 µM (active).
With `CN1C=CC=C/C1=C1\SC(=S)N(Cc2ccccc2)C1=O` the entry was “inactive”; with `O=C(NCc1ccc2c(c1)OCO2)C(=O)NCC1OCCN1S(=O)(=O)c1ccc(F)cc1` (configuration not stated), “inactive”; with `O=S(=O)(c1cnccc1N1CCN(/N=C/c2ccc(Br)cc2)CC1)N1CCCCC1`, 18.4 µM (active).
In the case of `CC(C)(C)OC(=O)N/N=C/c1ccc(C(=O)O)cc1`, the Potency result is “inactive”.
As for `COc1cc2c(cc1OC)/C(=C/C(=O)c1ccc(NC(C)=O)cc1)NCC2`, the Potency result is “inactive”.
On to `CC[C@]1(C(=O)OC)[C@H]2C(=O)N(C)C(=O)[C@H]2[C@H]2CN(C)C(=NCc3ccccc3)N21`, for which the Potency entry is “inactive”.
`CCN1CCN(Cc2nc3c(c(=O)n(C)c(=O)n3C)n2CC(=O)c2ccccc2)CC1`: the Potency entry was “inactive”.
With `O=S(=O)(NCCS(=O)(=O)N1CCN(c2ccccc2)CC1)c1ccc(F)cc1` the entry was “inactive”.
The same measure for `CCN(C(=O)c1cc([N+](=O)[O-])ccc1NCc1cccnc1)c1ccccc1`: “inactive”.
`O=C1NC[C@@H](CCCCN2CCN(CCc3ccc(O)cc3)C(=O)C2=O)N(CC2CCCCC2)C1=O`: the Potency entry is “inactive”.
In the case of `COc1ccc(C(=O)CN(C(=O)c2ccc(Cl)cc2)N2C(=O)c3ccccc3C2=O)cc1`, the Potency entry is “inactive”.
For `COc1ccc(S(=O)(=O)N2CCOC2CNC(=O)C(=O)NCc2ccncc2)cc1OC` (configuration not stated), the Potency entry is “inactive”.
With `NS(=O)(=O)c1ccc(CCNC(=S)Nc2ccc(S(N)(=O)=O)cc2)cc1`, the Potency result was “inactive”.
With `O=C(c1ccc2c(c1)OCO2)N1CCN(C(=O)c2ccco2)CC1` the entry was “inactive”.
Turning to `COC(=O)C1(C(=O)OC)C/C=C\CN(S(=O)(=O)c2ccccc2[N+](=O)[O-])CCC1`, the Potency entry was “inactive”.
Consider `COc1ccccc1C(c1nnnn1C(C)(C)C)N1CCN(Cc2ccccc2)CC1` (configuration not stated), for which the Potency result is “inactive”.
In the case of `O=C(C1CCC1)N1CCN(c2ccccc2)CC1`, the Potency entry is “inactive”.

For the origin of these results see PubChem BioAssay AID686979 (National Center for Advancing Translational Sciences (NCATS), 2013).
